Where “and” joins values, the source holds several entries; their conditions need not be identical. Equal entries are not always repeated. In all, about 5,500 compounds went through this assay and about 2,000 (36%) were called active. Not shown: some 18% with an inconclusive outcome. Cut-off read from the data, not from the text of the source: active = normalized growth mostly below about 0.91 (no sharp cut-off); inconclusive = no clear call, values can overlap the other calls; inactive = mostly above about 0.92. This is one part of the list.
Assay: chemical genetic growth profiling, strain panel (AID 1159580);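 note: tested at 20 µM; growth read once vehicle control cultures reached saturation at 30 °C; 1 = growth at the plate median or of vehicle wells; lower values mean less growth of the strain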
Conditions: S. cerevisiae deletion strains, growth OD

Measured: normalized growth

CC(=O)Oc1cc(OC(C)=O)c2c(c1)O[C@H](c1ccc(OC(C)=O)c(OC(C)=O)c1)[C@@H](OC(C)=O)C2
inactive: locus YAL013W, strain DEP1, active compounds read low 1 | locus YAL021C, strain ccr4, active compounds read low 1 | locus YAL026C, strain drs2, active compounds read low 0.995 | locus YAL030W, strain snc1, active compounds read low 1 | locus YBL061C, strain skt5, active compounds read low 1 | locus YBR009C, strain hhf1, active compounds read low 1.02 | locus YBR021W, strain FUR4, active compounds read low 0.975 | locus YBR023C, strain chs3, active compounds read low 1 | locus YBR171W, strain sec66, active compounds read low 1 | locus YBR229C, strain ROT2, active compounds read low 0.992 | locus YBR231C, strain swc5, active compounds read low 0.99 | locus YBR279W, strain paf1, active compounds read low 1 | locus YCL011C, strain gbp2, active compounds read low 1 | locus YCL016C, strain dcc1, active compounds read low 1 | locus YCL029C, strain bik1, active compounds read low 0.965 | locus YCL061C, strain MRC1, active compounds read low 0.994 | locus YCL069W, strain vba3, active compounds read low 1 | locus YCR088W, strain abp1, active compounds read low 1 | locus YDL005C, strain med2, active compounds read low 1 | locus YDL035C, strain GPR1, active compounds read low 0.995 | locus YDL040C, strain nat1, active compounds read low 1 | locus YDL074C, strain BRE1, active compounds read low 0.99 | locus YDL101C, strain DUN1, active compounds read low 0.994 | locus YDL134C, strain PPH21, active compounds read low 1.04 | locus YDL185W, strain tfp1, active compounds read low 0.972 | locus YDL192W, strain arf1, active compounds read low 0.98 | locus YDR001C, strain nth1, active compounds read low 1 | locus YDR069C, strain doa4, active compounds read low 0.994 | locus YDR101C, strain arx1, active compounds read low 0.961 | locus YDR137W, strain rgp1, active compounds read low 1.02 | locus YDR159W, strain sac3, active compounds read low 0.999 | locus YDR162C, strain NBP2, active compounds read low 0.997 | locus YDR195W, strain ref2 0.966 | locus YDR297W, strain sur2, active compounds read low 1.01 | locus YDR318W, strain mcm21, active compounds read low 1.01 | locus YDR334W, strain swr1, active compounds read low 1 | locus YDR335W, strain msn5, active compounds read low 0.997 | locus YDR388W, active compounds read low 0.978 | locus YDR392W, strain spt3, active compounds read low 0.927 | locus YDR502C, strain sam2, active compounds read low 0.984 | locus YEL003W, strain gim4, active compounds read low 1 | locus YEL037C, strain rad23, active compounds read low 1 | locus YEL061C, strain CIN8 (second series), active compounds read low 0.998 | locus YEL061C, strain CIN8, active compounds read low 1 | locus YER015W, strain faa2, active compounds read low 0.995 | locus YER016W, strain bim1, active compounds read low 0.999 | locus YER110C, active compounds read low 0.97 | locus YER111C, strain swi4, active compounds read low 1 | locus YER155C, strain BEM2 (second series), active compounds read low 1 | locus YER155C, strain BEM2, active compounds read low 1 | locus YER167W, strain BCK2, active compounds read low 1 | locus YFR010W, strain ubp6, active compounds read low 1 | locus YGL078C, strain dbp3, active compounds read low 0.979 | locus YGL086W, strain mad1, active compounds read low 0.955 | locus YGL167C, strain pmr1, active compounds read low 1 | locus YGL173C, strain kem1, active compounds read low 1.01 | locus YGL227W, strain vid30, active compounds read low 0.993 | locus YGL240W, strain doc1, active compounds read low 1 | locus YGL248W, strain PDE1, active compounds read low 0.993 | locus YGL253W, strain hxk2, active compounds read low 0.997 | locus YGR078C, strain PAC10, active compounds read low 0.991 | locus YGR135W, strain pre9, active compounds read low 0.992 | locus YGR229C, strain SMI1, active compounds read low 0.992 | locus YGR252W, strain gcn5, active compounds read low 1.1 | locus YHR013C, strain ard1, active compounds read low 0.967 | locus YHR027C, strain rpn1, active compounds read low 1 | locus YHR030C, strain SLT2, active compounds read low 0.998 and 0.994 | locus YHR079C, strain IRE1 (second series), active compounds read low 0.98 | locus YHR079C, strain IRE1, active compounds read low 0.98 | locus YHR094C, strain hxt1, active compounds read low 0.985 | locus YHR129C, strain ARP1, active compounds read low 1 | locus YHR142W, strain chs7, active compounds read low 1.02 | locus YHR200W, strain rpn10, active compounds read low 0.982 | locus YIL066C, strain RNR3, active compounds read low 0.978 | locus YIL073C, strain SPO22, active compounds read low 1.01 | locus YIL125W, strain kgd1, active compounds read low 0.975 | locus YIR030C, strain dcg1, active compounds read low 0.982 | locus YJL092W, strain hpr5, active compounds read low 0.997 | locus YJL095W, strain BCK1 (second series), active compounds read low 1 | locus YJL095W, strain BCK1, active compounds read low 1.02 and 0.979 | locus YJL115W, strain asf1, active compounds read low 0.99 | locus YJL129C, strain trk1, active compounds read low 0.995 | locus YJL134W, strain LCB3, active compounds read low 0.997 | locus YJL154C, strain vps35, active compounds read low 0.997 | locus YJL164C, strain tpk1, active compounds read low 1 | locus YJL166W, strain qcr8, active compounds read low 1.01 | locus YJL168C, strain set2, active compounds read low 0.981 | locus YJL187C, strain SWE1 (second series), active compounds read low 0.985 | locus YJL187C, strain SWE1, active compounds read low 1 | locus YJR043C, strain POL32, active compounds read low 1.01
